# ChEMBL document CHEMBL3988442, “University of Dundee, Small-Polar-MMV Screening Library” (2021)
# Out of some 69,000 compounds screened, about 1,000 (1.4%) showed an effect of 50% or more. Only a selection was taken, and strong results are over-represented in it overall.
# Tested on: Leishmania donovani
# Experiment: Leishmania intramacrophage assay
# Type: functional, organism-based
# Parameters: scale not given: in the data most compounds retested in dose-response had high values
compound,measurement,setting,value
Cc1ccc(C(=O)N(CC2CCCO2)c2ccncc2)o1 (stereo not drawn),Percent Effect,"30.3 µM, […]",23.81%
Cc1nc(NCCSc2ccccn2)c2c(C)noc2n1,Percent Effect,"30.3 µM, […]",23.02%
CCc1ncnc2c1CCN(CC(=O)N(C)C)CC2.O=C(O)C(F)(F)F,Percent Effect,"30.3 µM, […]",4.143%
CCCc1nnnn1Cc1cn2c(C)cccc2n1,Percent Effect,"30.3 µM, […]",19.02%
CN(C)c1ncc(-c2cc(C(=O)N3CCCC3)n(CC3CC3)c2)cn1,Percent Effect,"30.3 µM, […]",-11.64%
COCCCNC(=O)c1c(-n2cnnn2)sc2c1CCC2,Percent Effect,"30.3 µM, […]",9.721%
CN(CCC#N)C(=O)CN1CCCN(Cc2noc(C3CC3)n2)CC1,Percent Effect,"30.3 µM, […]",25.2%
CC(O)CN1CCN(C(=O)c2ccc3c(c2)COC3)CC1 (stereo not drawn),Percent Effect,"30 µM, 30.03 µM",9.428%
CSCC[C@H](N)c1nnc(SCc2cc(C)ccc2C)o1.Cl,Percent Effect,"30.3 µM, […]",51.5%
CC(=O)N[C@H]1CCN(c2nc(C)nc3c2c(C)nn3C)C1,Percent Effect,"30.3 µM, […]",15.16%
NCc1ccccc1Sc1ccc(O)cc1.O=C(O)/C=C\C(=O)O,Percent Effect,"30.3 µM, […]",18.14%
CC(=O)N1CCCN(C2CCCCc3ccccc32)CC1 (stereo not drawn),Percent Effect,"30.3 µM, […]",18.35%
CC(C)C(C(N)=O)c1cccc(Cl)c1 (stereo not drawn),Percent Effect,"30.3 µM, […]",23.22%
Cc1nc(N2C[C@@H](CN3CCCN(C)CC3)[C@@H](CO)C2)c2ccsc2n1,Percent Effect,"30.3 µM, […]",-13.66%
C/N=C1/c2cc3cc(OC)ccc3n2CCN1C,Percent Effect,"30.3 µM, […]",-16.2%
COCCN(CC1CC1)c1nc(CCN)nc2ccccc12,Percent Effect,"30.3 µM, […]",14.22%
COc1cccc(Nc2nc(C3CCCNC3)c3ccccn23)c1.Cl (stereo not drawn),Percent Effect,"30.3 µM, […]",2.866%
O=C(NCC1CC1)Nc1cccc(N2CCN(CC3CC3)CC2)c1,Percent Effect,"30 µM, 30.03 µM",-6.352%
CNc1cncc(C2CCCN2C(=O)CCn2ccnc2)n1 (stereo not drawn),Percent Effect,"30.3 µM, […]",1.152%
Cc1ccc2c(n1)N(CCN(C)C)CCN(C(=O)c1cscn1)C2.O=C(O)C(F)(F)F.O=C(O)C(F)(F)F,Percent Effect,"30.3 µM, […]",4.389%
Cc1cc(Nc2cnccn2)nc(C2CCCN(CCO)C2)n1 (stereo not drawn),Percent Effect,"30.3 µM, […]",56.31%
CC(C)Cc1cc(CC2(NCc3ccco3)COC2)no1,Percent Effect,"30.3 µM, […]",63.35%
CCOC(=O)C1(Cc2ccccc2-c2ccccc2OC)CCNCC1.Cl,Percent Effect,"30.3 µM, […]",51.68%
Cc1nccn1CCN(C)c1nc(-c2ccc(Cl)cc2)nc2c1CNC2,Percent Effect,"30.3 µM, […]",51.4%
Cc1cc(N2CCC(N(C)C(=O)c3ccccc3F)CC2)nc(C)n1,Percent Effect,"30.3 µM, […]",35.99%
NC(=O)C1CCN(C(=O)Cc2ccc(Cl)c(Cl)c2)CC1,Percent Effect,"30.3 µM, […]",12.37%
CNC(=O)N1CC[C@@H]2CN(Cc3cccc(Cl)c3)S(=O)(=O)[C@@H]2CC1,Percent Effect,"30.3 µM, […]",7.409%
Cc1ccc(C(=O)N2CCC3(CCN(Cc4ccccn4)C3=O)C2)cn1 (stereo not drawn),Percent Effect,"30.3 µM, […]",50.83%
CN(C)CC1(O)CCCN(c2noc(-c3ccccc3)n2)CC1 (stereo not drawn),Percent Effect,"30.3 µM, […]",2.473%
CCC(=O)c1ccccc1NN1c2ccccc2C(=O)C1(C)OC (stereo not drawn),Percent Effect,"30.3 µM, […]",62.96%
CNS(=O)(=O)c1ccc(CNC(=O)N(CC(C)C)C(C)C)cc1,Percent Effect,"30.3 µM, […]",-6.25%
CCS(=O)(=O)N1CCN(Cc2cccnc2)c2nc(C)ccc2C1.O=C(O)C(F)(F)F.O=C(O)C(F)(F)F,Percent Effect,"30.3 µM, […]",32.81%
CN(CCn1cncc1-c1cnc(N2CCOCC2)nc1)C1CCCC1,Percent Effect,"30.3 µM, […]",22.37%
O=C1CCN(C(=O)c2csc(-c3ccc(C(F)(F)F)cc3)n2)CCN1,Percent Effect,"30.3 µM, […]",-4.65%
Cc1cc(Nc2ncccn2)nc(C2CCCN(CCO)C2)n1 (stereo not drawn),Percent Effect,"30.3 µM, […]",24.35%
Nc1cc(N2CCCC(COc3ccc(F)cc3)C2)nc(N)n1 (stereo not drawn),Percent Effect,"30.3 µM, […]",-15.02%
CC(NCc1ccc(OCC(N)=O)cc1)c1ccc2c(c1)CCCC2 (stereo not drawn),Percent Effect,"30.3 µM, […]",72.53%
NC(=O)C1CCCN(S(=O)(=O)c2cnn(-c3ccccc3)c2)C1 (stereo not drawn),Percent Effect,"30.3 µM, […]",13.13%
FC1(F)CCN(Cc2ccncc2)CC12CCN(c1cccnc1)C2.O=C(O)C(F)(F)F.O=C(O)C(F)(F)F.O=C(O)C(F)(F)F (stereo not drawn),Percent Effect,"30.3 µM, […]",38.61%
COc1ccc(C(CNS(=O)(=O)c2cn(C)nc2C)N2CCCC2)cc1.Cl (stereo not drawn),Percent Effect,"30.3 µM, […]",23.75%
COc1ccc(CN2CC[C@H](O)[C@@H]2Cc2cnn(C)c2)cc1.O=C(O)C(F)(F)F,Percent Effect,"30.3 µM, […]",36.9%
Cc1noc([C@H]2C[C@H]3CN(C(=O)C4CCOCC4)CC[C@@H]3O2)n1,Percent Effect,"30.3 µM, […]",60.92%
CSc1nccc(N2CCC3(CCCN(Cc4ccc(F)cc4)C3)C2)n1 (stereo not drawn),Percent Effect,"30.3 µM, […]",14.67%
Cc1cn2c(n1)C(CNCC1=Cc3cc(Cl)ccc3OC1)CCC2 (stereo not drawn),Percent Effect,"30.3 µM, […]",69.51%
Cc1cn2c(n1)C(CNCc1ccc(C)s1)CCC2 (stereo not drawn),Percent Effect,"30.3 µM, […]",-5.269%
Cc1cn2c(n1)C(CNCC1=Cc3ccccc3OC1)CCC2 (stereo not drawn),Percent Effect,"30.3 µM, […]",8.139%
CCc1ocnc1C(=O)N1CCCC(n2nc(C)nc2C)C1 (stereo not drawn),Percent Effect,30 µM,15.71%
NC(=O)c1cn[nH]c1C1CCCN1C(=O)COc1ccccc1 (stereo not drawn),Percent Effect,"30.3 µM, […]",17.94%
CC(NC(=O)CCCc1nc(C(C)(C)C)no1)c1ccccn1 (stereo not drawn),Percent Effect,30 µM,-2.756%
Cc1nc(CN2C(=O)CC[C@@H]3[C@H]2CCN3C2CCOC2)cs1.O=C(O)C(F)(F)F (stereo partly drawn),Percent Effect,"30.3 µM, […]",-26.48%
COC(=O)C(NC(=O)C1CCCC1)c1cc(F)ccc1F (stereo not drawn),Percent Effect,30 µM,13.67%
COC(=O)C(NC(=O)COC1CCCC1)c1cc(F)ccc1F (stereo not drawn),Percent Effect,"30 µM, 30.03 µM",54.06%
COC(=O)C(NC(=O)CC(C)C)c1cc(F)ccc1F (stereo not drawn),Percent Effect,30 µM,17.07%
